Laboratory results taken from PubChem BioAssay (NCI).
The panel holds about 79,000 compounds, 15% with a hit somewhere; the sample as a whole holds those more often. No stated cut-off is given here; in the data, active means growth inhibition above about 70%; inactive means the rest. Where a SMILES comes first, the peptide text is derived from it.

Experiments:
[1] = NCI Yeast Anticancer Drug Screen. Data for the rad50 strain (AID 155);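 further: 0% = growth of vehicle-only cultures of the same strain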; conditions: S. cerevisiae rad50 strain growth inhibition; at 50.0 µM; hits give high values
How it was run: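 Relative growth inhibition (compound vs vehicle) was measured in yeast with a defined repair-gene alteration.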

[2] = NCI Yeast Anticancer Drug Screen. Data for the mec2-1 strain (AID 157); conditions: S. cerevisiae mec2-1 strain, at 50.0 µM, hits give high values
How it was run: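 Strain: mec2-1 (DNA repair/cell cycle alteration). Compound exposure, then growth measured; inhibition expressed relative to vehicle.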

[3] = NCI Yeast Anticancer Drug Screen. Data for the sgs1 mgt1 strain (AID 161);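 further: 0% = growth of cultures given vehicle only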; conditions: S. cerevisiae sgs1 mgt1 strain, at 50.0 µM, hits give high values
How it was run: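 Mutant yeast exposed to compound; growth scored against vehicle-only wells.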

[4] = NCI Yeast Anticancer Drug Screen. Data for the cln2 rad14 strain (AID 165);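 further: 0% = growth equal to vehicle treated cultures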; conditions: S. cerevisiae cln2 rad14 strain, at 50.0 µM, hits give high values
How it was run: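 Compounds are applied to the cln2 rad14 yeast strain, and growth is then compared with that of vehicle-treated cultures to give inhibition.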

[5] = NCI Yeast Anticancer Drug Screen. Data for the bub3 strain (AID 167); conditions: S. cerevisiae bub3 mutant strain, at 50.0 µM, hits give high values
How it was run: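 Screening used yeast with an engineered genetic alteration affecting cell cycle control. Compound-exposed cultures were compared with vehicle cultures, and reduced growth was taken as inhibition.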

[6] = NCI Yeast Anticancer Drug Screen. Data for the mlh1 rad18 strain (AID 175); conditions: S. cerevisiae mlh1 rad18 strain growth inhibition; at 50.0 µM; hits give high values
How it was run: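 Read-out is yeast growth inhibition, calculated against vehicle-only controls. The compound was applied to a strain engineered with DNA damage repair alterations.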

Measured: growth inhibition

Cc1nn(-c2ccccc2)c2c1CC(=O)Nc1ccccc1-2
inactive: [1] -14.1% | [2] -29.1% | [3] -11.5% | [4] -26.8% | [5] -37.6% | [6] 9.15%

CC(C=O)CCC(C)(O)C=O (stereo not given)
inactive: [1] -9.4% | [2] -7.8% | [3] -7% | [4] 8.65% | [5] -10.5% | [6] 1.45%

COCCN(C)C(c1ccccc1)C(O)c1ccccc1 (stereo not given)
inactive: [1] 4.8% | [2] -12.9% | [3] 4.3% | [4] -37% | [5] 4.95% | [6] 4.1%

NCCCCC(NC(=O)C(N)Cc1cnc[nH]1)C(=O)O (stereo not drawn) (H-His-Lys-OH; configuration not given here)
inactive: [1] 4.1% | [2] -5.75% | [3] -4% | [4] 13.3% | [5] 7.55% | [6] -12.2%

N#Cc1ccccc1-c1ccccc1/C=C/C(=O)O
inactive: [1] -20.4% | [2] -5.9% | [3] -9.5% | [4] 11.8% | [5] -8% | [6] 12.4%

CC(C)NCc1ccccc1Sc1ccccc1CNC(C)C
inactive: [1] 22.1% | [2] 5.45% | [3] 12.1% | [4] 12.8% | [5] 11.4% | [6] 16.2%

Cc1cn(CCCCCCCCCCCCOc2c3occc3cc3ccc(=O)oc23)c(=O)[nH]c1=O
inactive: [1] 20.1% | [2] 4.6% | [3] -3.5% | [4] 23.2% | [5] -2.35% | [6] 19.6%

COc1cc2oc3c(C)c(=O)cc4oc(-c5ccccc5)cc(c2c2c1CCC(c1ccccc1)O2)c43 (stereo not given)
inactive: [1] -23.6% | [2] -5.9% | [3] -20.1% | [4] 4.35% | [5] -20.2% | [6] -0.7%

COc1ccc(C(C2=C(O)CC(C)OC2=O)C2=C(O)CC(C)OC2=O)cc1 (stereo not given)
inactive: [1] -15.1% | [2] -5.4% | [3] -12.6% | [4] -14.2% | [5] -19.1% | [6] -10%

Cc1cccc(C)c1C1=NCCN1
inactive: [1] 3.55% | [2] -8.95% | [3] -8.95% | [4] -39.2% | [5] -16.8% | [6] 1.65%

CCOC(=O)/C(C#N)=C/c1ccc([N+](=O)[O-])cc1
inactive: [1] 19.2% | [2] -2.75% | [3] 14.5% | [4] -5.6% | [5] 0.35% | [6] 8.4%

OC1CCC2OC12 (stereo not given)
inactive: [1] 7.3% | [2] 0.55% | [3] 18.2% | [4] 0.4% | [5] -1.3% | [6] 2%

Nc1cccc2c(O)cc(S(=O)(=O)O)cc12
inactive: [1] -1.35% | [2] -19.2% | [3] 7.6% | [4] -10.7% | [5] -0.4% | [6] 21.6%

COC(=O)C1CCCC2(C1)OCCO2 (stereo not given)
inactive: [1] 15.2% | [2] 5% | [3] -23.1% | [4] -10.2% | [5] -32.7% | [6] -2.75%

CCOC(=O)c1ccccc1OC(=O)Oc1ccccc1C(=O)OCC
inactive: [1] 17.9% | [2] 10.2% | [3] -5.25% | [4] -23.1% | [5] -5.55% | [6] 33.9%

CCOC(=O)c1c(/N=C/c2ccc(N(C)C)cc2)sc2c1CCCC2
inactive: [1] 14.2% | [2] 13.8% | [3] 17.3% | [4] 23.6% | [5] 17.8% | [6] 5.85%

Cc1ccc(C2CC(c3ccc([N+](=O)[O-])cc3)=Nc3ccccc3S2)cc1 (stereo not given)
inactive: [1] 6.4% | [2] -1.75% | [3] 15.1% | [4] 14.7% | [5] 20.5% | [6] 8.6%

Cc1c(-c2ccccc2)nnn1-c1ccc(F)c(Cl)c1
inactive: [1] -16.4% | [2] -27.1% | [3] -8.75% | [4] -10.4% | [5] 6.95% | [6] -12.4%

CCN(CC)CCNC(=O)c1ccccc1NC(=O)C(=O)Nc1ccccc1C(=O)NCCN(CC)CC
inactive: [1] -46.9% | [2] -13.2% | [3] -55.2% | [4] -5.15% | [5] -60.3% | [6] -41.6%

CC(/C=C/C=C/C=C/C=C/C=C/C(O)=C1/C(=O)C(CCC(=O)O)N(C)C1=O)=C\C(C)C(OC1CC(O)C(O)C(C)O1)C(C)C (stereo not given)
inactive: [1] -11.6% | [2] -28.6% | [3] -1.7% | [4] 3.35% | [5] -10.1% | [6] -2.65%
